# Measured values taken from PubChem BioAssay AID1159580 (chemical genetic matrix, 2015).
# The campaign covered roughly 5,500 compounds. About 2,000 (36%) were called active. Roughly 18% stayed inconclusive and do not appear here. Some of the results follow. Unmarked numbers belong to inactive results. Rule as the data show it: active = normalized growth mostly below about 0.91 (no sharp cut-off); inconclusive = no clear call, values can overlap the other calls; inactive = mostly above about 0.92.
# Assay: chemical genetic growth profiling, strain panel (AID 1159580);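 also: tested at 20 µM; growth read once vehicle control cultures reached saturation at 30 °C; 1 = growth at the plate median or of vehicle wells; lower values mean less growth of the strain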
# Conditions: S. cerevisiae deletion strains, growth OD
compound,measurement,setting,value
CC(=O)Nc1ccc([N+](=O)[O-])cc1[N+](=O)[O-],normalized growth,"locus YAR019C, strain CDC15, active compounds read low",0.619 (active)
same,normalized growth,"locus YBL105C, strain PKC1, active compounds read low",0.925
same,normalized growth,"locus YBR135W, strain CKS1, active compounds read low",0.911
same,normalized growth,"locus YBR136W, strain MEC1, active compounds read low",0.922
same,normalized growth,"locus YBR160W, strain CDC28, active compounds read low",0.918
same,normalized growth,"locus YDL017W, strain CDC7, active compounds read low",0.927
same,normalized growth,"locus YDL028C, strain MPS1, active compounds read low",0.924
same,normalized growth,"locus YDL101C, strain DUN1, active compounds read low",0.671 (active)
same,normalized growth,"locus YDL108W, strain KIN28, active compounds read low",0.912
same,normalized growth,"locus YDL132W, strain cdc53, active compounds read low",0.838 (active)
same,normalized growth,"locus YDL214C, strain PRR2, active compounds read low",0.165 (active)
same,normalized growth,"locus YDR052C, strain DBF4, active compounds read low",0.931
same,normalized growth,"locus YDR054C, strain cdc34, active compounds read low",0.625 (active)
same,normalized growth,"locus YDR226W, strain ADK1, active compounds read low",0.911
same,normalized growth,"locus YDR477W, strain SNF1, active compounds read low",0.188 (active)
same,normalized growth,"locus YER123W, strain YCK3, active compounds read low",0.114 (active)
same,normalized growth,"locus YER133W, strain GLC7, active compounds read low",0.131 (active)
same,normalized growth,"locus YFL009W, strain cdc4, active compounds read low",0.899
same,normalized growth,"locus YFL029C, strain CAK1, active compounds read low",0.605 (active)
same,normalized growth,"locus YFR003C, strain YPI1, active compounds read low",0.926
same,normalized growth,"locus YFR019W, strain FAB1, active compounds read low",0.27 (active)
same,normalized growth,"locus YFR028C, strain CDC14, active compounds read low",0.9
same,normalized growth,"locus YGR040W, strain KSS1, active compounds read low",0.206 (active)
same,normalized growth,"locus YGR052W, strain FMP48, active compounds read low",0.175 (active)
same,normalized growth,"locus YGR092W, strain DBF2, active compounds read low",0.349 (active)
same,normalized growth,"locus YHR030C, strain SLT2, active compounds read low",0.123 (active)
same,normalized growth,"locus YHR079C, strain IRE1, active compounds read low",0.388 (active)
same,normalized growth,"locus YHR082C, strain KSP1, active compounds read low",0.205 (active)
same,normalized growth,"locus YHR205W, strain SCH9, active compounds read low",0.0559 (active)
same,normalized growth,"locus YIL147C, strain SLN1, active compounds read low",0.927
same,normalized growth,"locus YJL095W, strain BCK1, active compounds read low",0.174 (active)
same,normalized growth,"locus YJL128C, strain PBS2, active compounds read low",0.878
same,normalized growth,"locus YJL157C, strain FAR1, active compounds read low",0.307 (active)
same,normalized growth,"locus YJR016C, strain ILV3, active compounds read low",0.924
same,normalized growth,"locus YJR066W, strain TOR1 (second series), active compounds read low",0.145 (active)
same,normalized growth,"locus YJR066W, strain TOR1, active compounds read low",0.152 (active)
same,normalized growth,"locus YKL048C, strain ELM1, active compounds read low",0.707 (active)
same,normalized growth,"locus YKL067W, strain YNK1, active compounds read low",0.284 (active)
same,normalized growth,"locus YKL101W, strain HSL1, active compounds read low",0.534 (active)
same,normalized growth,"locus YKL193C, strain SDS22, active compounds read low",0.753 (active)
same,normalized growth,"locus YKL203C, strain TOR2, active compounds read low",0.213 (active)
same,normalized growth,"locus YLR113W, strain HOG1, active compounds read low",0.153 (active)
same,normalized growth,"locus YLR133W, strain CKI1, active compounds read low",0.438 (active)
same,normalized growth,"locus YLR403W, strain SFP1, active compounds read low",0.21 (active)
same,normalized growth,"locus YML070W, strain DAK1, active compounds read low",0.202 (active)
same,normalized growth,"locus YMR205C, strain PFK2 (second series), active compounds read low",0.511 (active)
same,normalized growth,"locus YMR277W, strain FCP1, active compounds read low",0.668 (active)
same,normalized growth,"locus YNL006W, strain LST8, active compounds read low",0.927
same,normalized growth,"locus YNL020C, strain ARK1, active compounds read low",0.558 (active)
same,normalized growth,"locus YNL161W, strain CBK1, active compounds read low",0.722 (active)
same,normalized growth,"locus YNL183C, strain NPR1, active compounds read low",0.105 (active)
same,normalized growth,"locus YNL207W, strain RIO2, active compounds read low",0.909
same,normalized growth,"locus YNL222W, strain SSU72, active compounds read low",0.711 (active)
same,normalized growth,"locus YNL307C, strain MCK1 (second series), active compounds read low",0.241 (active)
same,normalized growth,"locus YOL078W, strain AVO1, active compounds read low",0.679 (active)
same,normalized growth,"locus YOL136C, strain PFK27, active compounds read low",0.227 (active)
same,normalized growth,"locus YOR061W, strain CKA2, active compounds read low",0.587 (active)
same,normalized growth,"locus YOR119C, strain RIO1, active compounds read low",0.196 (active)
same,normalized growth,"locus YOR231W, strain MKK1, active compounds read low",0.396 (active)
same,normalized growth,"locus YOR329C, strain SCD5, active compounds read low",0.929
same,normalized growth,"locus YPL031C, strain PHO85, active compounds read low",0.213 (active)
same,normalized growth,"locus YPL153C, strain RAD53, active compounds read low",0.271 (active)
same,normalized growth,"locus YPL204W, strain HRR25, active compounds read low",0.276 (active)
same,normalized growth,"locus YPL209C, strain IPL1, active compounds read low",0.915
same,normalized growth,"locus YPL256C, strain CLN2, active compounds read low",0.164 (active)
same,normalized growth,"locus YPR025C, strain CCL1, active compounds read low",0.92
same,normalized growth,"locus YPR106W, strain ISR1, active compounds read low",0.926
same,normalized growth,"locus YPR111W, strain DBF20, active compounds read low",0.902
same,normalized growth,"strain NNK1, active compounds read low",0.931
same,normalized growth,"strain TSCII, active compounds read low",0.587 (active)
